Assay outcomes from PubChem.
This is a sample that favours compounds with a hit; in the whole collection about 1.7% have one here.
PME-1 inh: PME-1 (human) inhibition | Q9Y570 | recombinant PME-1, FP-Rh probe fluorescence polarization | inhibition, % at 5.9 µM | actives 0.53% (n = 320,000);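 active = inhibition above the campaign mean of all compounds plus 3 SD, cut at about 26% in these data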;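 also: competitive labeling of PME-1 active site by serine hydrolase directed probe; inhibitors block probe labeling so polarization falls and inhibition rises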
GSTO1 counter: counter-screen for RBBP9 inhibitors: inhibitors of human GSTO1; actives 1.1% (n = 300,000); inhibition, % at 5.96 µM; P78417; recombinant GSTO1, activity-based probe fluorescence polarization;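 active = inhibition above the campaign mean inhibition plus 3 SD, cut at about 35% in these data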
Target sequence (P78417 whole entry, looked up): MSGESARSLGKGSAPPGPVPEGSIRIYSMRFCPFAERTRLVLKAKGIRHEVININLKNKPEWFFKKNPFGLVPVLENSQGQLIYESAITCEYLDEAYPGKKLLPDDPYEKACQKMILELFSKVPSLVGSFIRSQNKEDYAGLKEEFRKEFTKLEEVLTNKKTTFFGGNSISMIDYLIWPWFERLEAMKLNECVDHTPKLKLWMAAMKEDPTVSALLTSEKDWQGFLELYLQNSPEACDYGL
LYPLA2 inh: LYPLA2 (human) inhibition in PME1 counter-screen; actives 0.38% (n = 320,000); recombinant LYPLA2, FP-Rh probe fluorescence polarization; AID 2177; inhibition, % at 5.9 µM;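 active = inhibition above the screen-wide mean plus 3 SD, limit set per campaign, cut at about 26% in these data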
Target sequence (O95372 whole entry, looked up): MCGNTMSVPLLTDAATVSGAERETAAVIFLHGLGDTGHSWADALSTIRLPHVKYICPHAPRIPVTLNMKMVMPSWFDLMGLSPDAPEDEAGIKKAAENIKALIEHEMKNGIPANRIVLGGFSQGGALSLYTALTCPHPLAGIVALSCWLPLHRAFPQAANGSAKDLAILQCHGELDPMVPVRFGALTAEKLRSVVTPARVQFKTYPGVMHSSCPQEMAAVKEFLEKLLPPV
Fam108B inh: blocks mouse Fam108B hydrolase in RBBP9 counter-screen. recombinant Fam108B, FP-Rh probe fluorescence polarization. inhibition, % at 9.51 µM. actives 0.33% (n = 300,000). AID 1947;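 active = inhibition above the screen mean inhibition plus 3 SD, computed separately per campaign, cut at about 18% in these data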;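 also: inhibitors lower polarization as less probe binds the enzyme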
LYPLA1 counter: blocks human lysophospholipase 1, a PME1 counter-screen. AID 2174. actives 0.16% (n = 320,000). inhibition, % at 5.9 µM. recombinant LYPLA1, FP-Rh probe fluorescence polarization. O75608;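 active = inhibition above the mean of all tested compounds plus 3 SD, set per campaign, cut at about 14% in these data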;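 also: inhibitors block serine hydrolase probe labeling of LYPLA1 so polarization falls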
PAD4 inh: PAD4 (human) enzyme inhibition | Q9UM07 | recombinant PAD4, RCA probe fluorescence polarization | inhibition, % at 6.36 µM | actives 0.41% (n = 330,000);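 active = percent inhibition above a cutoff equal to the mean of all tested compounds plus 3 SD, cut at about 15% in these data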
PAD4 FP conf: confirmation of human PAD4 inhibitors | shares compounds with PAD4 inh | recombinant PAD4, RCA probe fluorescence polarization | inhibition, % at 6.36 µM | actives 28% (n = 1,200);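 active = mean inhibition across replicates above the hit cutoff set by the earlier primary screen, cut at about 15% in these data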;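 also: inhibitors block active-site labeling by the probe so polarization falls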
Each line names hits and unclear results; the compound was inactive in the other large screens (follow-up assays come after a bar, where shown).

COC(=O)c1ccc(N2CCOCC2)c(NC(=O)c2ccco2)c1	none
CS/C(=N\S(=O)(=O)c1cccs1)NC(=O)CSc1nc2ccccc2s1	PAD4 inh 18.1 | PAD4 FP conf inactive
O=C(O)c1ccc2c3c(ncnc13)-c1ccccc1C2=O	PAD4 inh 85 | PAD4 FP conf 68
O=C(O)c1cccc(-n2sc3ccccc3c2=O)c1	PAD4 inh 56 (no result: GSTO1 counter, Fam108B inh) | PAD4 FP conf 46
CCCSc1nnc(Sc2nnnn2-c2ccccc2)s1	PAD4 inh 35 | PAD4 FP conf 20
Cc1nnc(N/N=C/c2ccc(Br)cc2)n1N	PAD4 inh 36 | PAD4 FP conf inactive
Cc1cccc(NC(=O)COC(=O)c2cccs2)c1C	none
CC1CCCC(NC(=O)COC(=O)c2ccc([N+](=O)[O-])s2)C1C (centres undefined)	PAD4 inh 15 (no result: PME-1 inh, GSTO1 counter, LYPLA2 inh, Fam108B inh, LYPLA1 counter) | PAD4 FP conf inactive
COc1ccc(C2/C=C\CN(Cc3ccc(N(C)C)cc3)CC(=O)N2Cc2ccc(F)cc2)cc1 (centres undefined)	none
CC1(C)C(=O)Nc2ccccc2N1C(=O)COC(=O)c1ccc(Cl)c(S(=O)(=O)NCc2ccccc2)c1	none
O=C(CCNC(=O)c1ccccc1)Nc1ccc(Cl)c(S(=O)(=O)N2CCCCC2)c1	PAD4 inh 19 (no result: PME-1 inh, GSTO1 counter, LYPLA2 inh, Fam108B inh, LYPLA1 counter) | PAD4 FP conf inactive
COC(=O)CC#N	none (no result: GSTO1 counter, Fam108B inh)
COc1cccc(/C=N/Nc2nnc(C)n2N)c1OCc1ccccc1Cl	PAD4 inh 22 | PAD4 FP conf inactive
O=C1C=C(Nc2ccc(F)cc2)c2ccccc2C1=O	PAD4 inh 40 (no result: GSTO1 counter, Fam108B inh) | PAD4 FP conf 38
Cn1c(SCC(=O)N/N=C/C=C/c2ccccc2[N+](=O)[O-])nc2ccccc21	none
COC(=O)CN1C(=O)N/C(=C/c2ccc(C)o2)C1=O	PAD4 inh 16 | PAD4 FP conf inactive
CC1CC(OC(=O)CN2CCCCC2)CC(C)(C)C1 (centres undefined)	none
O=C(O)c1ccc(-c2nc(-c3ccc(Cl)cc3Cl)cs2)cc1	none
CCC(=O)N(Cc1cc(=O)[nH]c2ccccc12)c1ccc(C)cc1	PAD4 inh 15.4 | PAD4 FP conf inactive
Cc1ccc(S(=O)(=O)N(CC(=O)NCC2CCCO2)c2cccc([N+](=O)[O-])c2)cc1 (centres undefined)	none
CCC(C(=O)OCn1nnc2ccccc2c1=O)c1ccccc1 (centres undefined)	none
NS(=O)(=O)c1ccc(NC(=O)COC(=O)c2cc(Cl)ccc2[N+](=O)[O-])cc1	none
CCc1cccc(C)c1NC(=S)N(CCN(C)C)C(C)c1cccnc1 (centres undefined)	none
O=C(Nc1ccc(Br)cc1)Nn1cnnc1	none
O=C(Nc1nc(=O)c2ccccc2s1)c1ccc(F)cc1	PAD4 inh 16 | PAD4 FP conf inactive
CSCc1cccc(C(=O)OC(C)C(=O)Nc2c(C)n(C)n(-c3ccccc3)c2=O)c1 (centres undefined)	PAD4 inh 24 (no result: GSTO1 counter, Fam108B inh) | PAD4 FP conf inactive
CC(C)(C)c1nnc(NS(=O)(=O)c2cc(Cl)ccc2Cl)s1	none
CNC(=S)N(CCCN(C)C)Cc1cc2cc3c(cc2[nH]c1=O)OCCO3	none
O=S(c1ccc2ccccc2c1)c1cnns1 (centres undefined)	PAD4 inh 19 | PAD4 FP conf 19
CCc1nnc(N/N=C/c2ccc(-c3ccc([N+](=O)[O-])cc3)o2)n1N	PAD4 inh 25 | PAD4 FP conf inactive
CCCC(=O)N(Cc1cc(=O)[nH]c2ccccc12)c1ccccc1C	PAD4 inh 15.0 | PAD4 FP conf 16.8
COc1ccc(-c2noc3c2-c2nc(-c4ccc(Br)cc4)sc2CC3)cc1	PAD4 inh 102 | PAD4 FP conf inactive
CC(=O)N(Cc1cc(=O)[nH]c2ccccc12)c1ccccc1C	none
CCN(CC)C(=O)CCCc1c[nH]c2ccccc12	none
CCOC(=O)C(Nc1ccc2ccccc2c1)C(=O)OCC	PAD4 inh 21 | PAD4 FP conf inactive
CC(=O)c1cccc(NC(=S)NC2CCCCC2)c1	PAD4 inh 33 | PAD4 FP conf inactive
Oc1cc(NCCN2CCOCC2)cc2cccnc12	PAD4 inh 31 (no result: PME-1 inh, GSTO1 counter, LYPLA2 inh, Fam108B inh, LYPLA1 counter) | PAD4 FP conf inactive
CCOc1nc(Nc2ccc(OC)cc2OC)nc(OCC)n1	PAD4 inh 190 | PAD4 FP conf inactive
Cc1ccc(NC(=O)c2ccc3c(c2)OCCO3)nc1	PAD4 inh 16 | PAD4 FP conf inactive
CCN(CC)S(=O)(=O)c1ccc(N=NC2=C(O)CCCC2=O)cc1	PAD4 inh 167.8 | PAD4 FP conf inactive
CCOc1ccc2c(c1)-c1c(ssc1=S)C(C)(C)N2C(=O)c1ccco1	PAD4 inh 17 | PAD4 FP conf 16
Cc1nnc(N/N=C\c2ccc(-c3cccc(C(=O)O)c3)o2)n1N	PAD4 inh 30 | PAD4 FP conf inactive
Cc1cc2c(cc1C)N(C(=O)CSc1nncn1C)C(C)(C)c1ssc(=S)c1-2	PAD4 inh 33 | PAD4 FP conf 33
O=C(O)COc1ccccc1/C=N/NC(=O)CSc1nnc(SCc2ccc(Cl)cc2)s1	none
Cc1ccc(S(=O)(=O)N(C)CCCC(=O)n2nc(C)cc2C)cc1	none
O=c1[nH]c2cc3c(cc2cc1CN(CCO)S(=O)(=O)c1ccccc1)OCCO3	none
Nc1ccc(N(CCO)CCO)cc1	GSTO1 counter 64.6, PAD4 inh 58.8 | PAD4 FP conf inactive
COCc1cc(C)nc(SCC(=O)Nc2ccc3c(c2)n(C)c(=O)n3C)c1C#N	PAD4 inh 197 | PAD4 FP conf inactive
Oc1ccccc1OCc1nc2ccccc2s1	none
Cc1nnc(N/N=C\c2ccc(-c3ccccc3[N+](=O)[O-])o2)n1N	GSTO1 counter 36, PAD4 inh 35 | PAD4 FP conf inactive
COc1cc(/C=C/C(=O)OCC(=O)N2CCc3ccccc3C2)ccc1O	none
Cc1cccc(C(=O)OCC(=O)NCCN2C(=O)CSC2=O)c1[N+](=O)[O-]	none (no result: PME-1 inh, GSTO1 counter, LYPLA2 inh, Fam108B inh, LYPLA1 counter)
O=[N+]([O-])c1c(Nc2ccc(O)cc2)cc(Cl)c2nonc12	PAD4 inh 22 | PAD4 FP conf inactive
O=[N+]([O-])c1c(Nc2ccccn2)cc(Cl)c2nonc12	PAD4 inh 49 | PAD4 FP conf inactive
O=C(OCC(=O)N1CCCC1)c1cc([N+](=O)[O-])ccc1Cl	none
CCN1C=C(Cc2ccccc2C)C2=C(C1)C(c1ccccc1C)C(C#N)=C(N)O2 (centres undefined)	PAD4 inh 17 | PAD4 FP conf inactive
Cc1ccc(C2c3[nH]c4ccccc4c3C[C@H]3C(=O)N(c4ccccc4C(=O)N4CCC[C@@H]4C(=O)O)C(=O)N23)cc1 (some centres undefined)	none
OCCN(CCO)c1ccc(C(c2ccc(Cl)cc2)c2ccc(N(CCO)CCO)cc2Cl)c(Cl)c1	PAD4 inh 15.3 | PAD4 FP conf inactive
